Structures are written as SMILES. About 900 (2%) of roughly 46,000 compounds were called active. Roughly 1% stayed inconclusive and do not appear here. This is one part of a sample in which actives are shown more often than they occur. Values without a mark were called inactive. Cut-off read from the data, not from the text of the source: active = ROS induction above about 79% (passing the limit was not always enough); inconclusive = no clear call, values can overlap the other calls.

The experiment in a line: ROS inducers in U2OS cancer cells, primary screen, cell-based, H2DCF-DA fluorescence (AID 624156).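 Note: 0% = DMSO vehicle median and 100% = reference compound median.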 The following applies: at 10 µM, stronger effect = higher value.
Turning to `C[C@@H]1CN([C@H](C)CO)C(=O)c2cc(NS(=O)(=O)c3cccs3)ccc2O[C@H]1CN(C)Cc1ccncc1`, the ROS induction (% of piperlongumine) was 26%.
In the case of `COC(=O)c1sccc1NC(=O)Cc1noc2ccc(C)cc12` it was -3.41%.
In the case of `C[C@@H]1CCCCO[C@@H](CN(C)S(=O)(=O)c2cccs2)[C@@H](C)CN([C@H](C)CO)C(=O)c2cc(NC(=O)Nc3ccc4c(c3)OCO4)ccc2O1` it was 91.3% (active).
The result for `O=S(=O)(NCc1csc(-c2cccnc2)n1)c1ccc2c(c1)CCCC2` reads 5.59%; that for `CCOC(=O)c1nnn2c3ccccc3c(=O)n(C)c12`, 38.4%; that for `C[C@H]1CN([C@@H](C)CO)C(=O)Cc2cc(NC(=O)Cc3ccccc3)ccc2O[C@@H]1CN(C)Cc1ccc(Cl)c(Cl)c1`, 88.2% (active).
`Cn1c(=NC(=O)CCOc2ccccc2)sc2cc(Br)ccc21`: the ROS induction (% of piperlongumine) was 1.27%.
As for `O=C(CN(Cc1ccc(Cl)cc1Cl)S(=O)(=O)c1ccccc1)N1CCCC1`, the ROS induction (% of piperlongumine) was -2.84%.
As for `CC(C)c1ccc(N2C(=O)CSCC2(C(=O)NC2CCCCC2)c2ccc(Cl)cc2)cc1` (configuration not stated), the ROS induction (% of piperlongumine) was -3.88%.
In the case of `Cn1nnc(NC(=O)COc2ccc(Cl)cc2Cl)n1` it was -1.96%; in that of `Cc1noc(C)c1NC(=O)N(C)C[C@H]1Oc2ccc(NC(=O)Nc3ccc(C(F)(F)F)cc3)cc2CC(=O)N([C@@H](C)CO)C[C@@H]1C`, 87.8% (active).
Turning to `C[C@@H]1CN([C@H](C)CO)C(=O)c2cc(NC(=O)Nc3ccc(C(F)(F)F)cc3)ccc2O[C@H]1CN(C)C(=O)Nc1ccccc1`, the ROS induction (% of piperlongumine) was 23.2%.
For `CC1=C(C(=O)OC(C)C)C(c2cn(-c3ccccc3)nc2-c2ccc(OC(C)C)cc2)NC(=O)N1` (configuration not stated), the ROS induction (% of piperlongumine) was -3.28%.
The result for `c1ccc(Cn2c3ccccc3c3nnc(SCc4ccc5nonc5c4)nc32)cc1` reads 21.9%.
In the case of `COC(=O)[C@]1(Cc2ccccc2CN=[N+]=[N-])N=C(c2ccc(OCCCO)cc2)O[C@@H]1c1ccccc1CN=[N+]=[N-]` it was 86.1% (active); in that of `C[C@@H]1CN([C@H](C)CO)C(=O)Cc2cc(NC(=O)Nc3ccccc3)ccc2O[C@@H]1CN(C)Cc1ccc(C(F)(F)F)cc1`, 23.2%; in that of `C[C@@H]1CN([C@H](C)CO)C(=O)c2cccc(NC(=O)c3nc4ccccc4s3)c2O[C@H]1CN(C)Cc1ccccc1`, 10.3%.
Turning to `Cc1ccc2c(c1)c(-c1ccccc1)c(-c1ccccc1)n2CC(O)CNCc1ccco1` (configuration not stated), the ROS induction (% of piperlongumine) was 4.62%.
With `O=C1O[C@H](c2ccccc2)[C@H](c2ccccc2)N2[C@H]1[C@@H](C(=O)N1CCN(c3ncccn3)CC1)[C@]1(C(=O)Nc3ccccc31)[C@H]2c1ccc(OCCO)cc1`, the ROS induction (% of piperlongumine) is 69.8%.
In the case of `C=C1C(=O)O[C@@H]2[C@H]3C(CO)=CC(=O)C3=C(C)C[C@H](OC(=O)Cc3ccc(O)cc3)[C@@H]12` it was 205% (active).
The result for `CCN(CC)c1nc(C#N)nc(OC)n1` reads 55.7%; that for `Cc1noc(C)c1NC(=O)Nc1ccc2c(c1)C(=O)N([C@H](C)CO)C[C@@H](C)[C@H](CN(C)Cc1ccncc1)O2`, -4.05%; that for `O=C(Oc1c(Br)cc(Br)c2cccnc12)N1CCOCC1`, 3.35%.
As to `CNC(=O)NC(=O)CSc1ncnc2sc(-c3ccccc3)cc12`, the ROS induction (% of piperlongumine) is 5.81%.
For `NC(=O)c1c(NC(=O)c2cnn3c(C(F)F)cc(-c4ccccc4)nc23)sc2c1CCCC2`, the ROS induction (% of piperlongumine) is 12.4%.
The result for `CCC(=O)Nc1ccccc1C(=O)Nc1ccccc1` reads 10.3%; that for `O=C1O[C@@H](c2ccccc2)[C@@H](c2ccccc2)N2[C@@H](c3ccc(OCCO)cc3)[C@]3(C(=O)Nc4ccc(C#CCCO)cc43)[C@@H](C(=O)O)[C@H]12`, 0.895%.
The result for `C[C@H](CO)N1C[C@H](C)[C@H](CN(C)Cc2ccccc2)Oc2ncc(-c3ccccc3)cc2C1=O` reads 3.81%; that for `Cc1cc(Sc2nnc(C)s2)c2ccccc2n1`, 255% (active); that for `CCOC(=O)C1CCN(C(=O)CN2C(=O)c3ccccc3C2=O)CC1`, -6.98%.
Consider `COC(=O)c1ccc(-c2ccco2)n1CC(=O)NC1CCCC1`, for which the ROS induction (% of piperlongumine) was -2.05%.
The result for `C[C@@H]1CCCCO[C@H](CN(C)S(=O)(=O)c2cccs2)[C@@H](C)CN([C@H](C)CO)C(=O)c2cc(NC(=O)Nc3ccccc3)ccc2O1` reads 37.3%; that for `O=C(c1cncc(NS(=O)(=O)c2ccc(Cl)cc2)c1)N1CCN(Cc2ccccc2)CC1`, 41.7%.
In the case of `C[C@@H]1CN([C@H](C)CO)C(=O)Cc2cc(NC(=O)Cc3ccccc3)ccc2O[C@@H]1CN(C)Cc1ccccc1` it was 35.5%.
In the case of `C[C@H](CO)N1C[C@H](C)[C@@H](CN(C)Cc2ccc(C(=O)Nc3ccccc3N)cc2)Oc2c(NC(=O)C3CC3)cccc2C1=O` it was 101% (active).
Consider `Cc1cccc(N2CCN(C(=O)CC3(CC4=NS(=O)(=O)c5ccccc5N4)CCCC3)CC2)c1C`, for which the ROS induction (% of piperlongumine) was 172% (active).
Consider `CC(C)CC(C(=O)O)N1C(=O)c2ccccc2C1=O` (configuration not stated), for which the ROS induction (% of piperlongumine) is -9.51%.
In the case of `CCOC(=O)c1nnn2c1nc(N1CCN(c3ccccc3)CC1)c1ccccc12` it was 155% (active); in that of `COc1ccc(C#Cc2ccc3c(c2)[C@]2(C(=O)N3)[C@H](c3ccccc3OCCO)N3[C@H](c4ccccc4)[C@H](c4ccccc4)OC(=O)[C@H]3[C@@H]2C(=O)N2CCCCCCC2)cc1`, -14.4%.
In the case of `O=C1N(CCS(=O)(=O)c2ccccc2)Cc2ccccc2[C@H]2OC(c3ccc(OCCCO)cc3)=N[C@@]12CCS(=O)(=O)c1ccccc1` it was 141% (active); in that of `COc1ccc(NC(=O)N(C)C[C@@H]2Oc3ncc(-c4cccc(OC)c4)cc3C(=O)N([C@H](C)CO)C[C@@H]2C)cc1`, 69.6%; in that of `C[C@@H]1CN([C@H](C)CO)C(=O)Cc2cc(NC(=O)Cc3cn(C)c4ccccc34)ccc2O[C@@H]1CN(C)S(=O)(=O)c1ccccc1`, 18.9%.
As to `N#CCC(=O)N(Cc1ccccc1)C(=O)Nc1cccc(F)c1`, the ROS induction (% of piperlongumine) is -15.5%.
In the case of `CC1CCN(S(=O)(=O)c2ccc(Cl)c(C(=O)Nc3ccccc3[N+](=O)[O-])c2)CC1` it was -11.1%; in that of `COC(=O)c1c(C)n(CCNc2ccc([N+](=O)[O-])cc2)c2ccc(O)cc12`, 98.5% (active).
For the compound `C[C@@H]1CCCCO[C@@H](CN(C)C(=O)NC2CCCCC2)[C@@H](C)CN([C@H](C)CO)C(=O)c2cc(NC(=O)CCC(F)(F)F)ccc2O1`, the ROS induction (% of piperlongumine) was 37.6%.
In the case of `Cc1c(C(=O)N(Cc2ccccc2)Cc2cccnc2)cnn1-c1ccc(F)cc1` it was -9.45%; in that of `C=C1C(=O)O[C@H]2C3=C(C)C[C@H](OC(C)=O)C[C@]3(C)CC[C@@H]12`, 210% (active); in that of `C[C@H]1CN([C@@H](C)CO)C(=O)Cc2cc(NS(=O)(=O)c3cccs3)ccc2O[C@H]1CN(C)Cc1ccncc1`, -8.79%.
In the case of `C[C@@H]1CN([C@H](C)CO)C(=O)Cc2cc(NS(=O)(=O)c3cccs3)ccc2O[C@@H]1CN(C)Cc1ccc(C(=O)O)cc1` it was 11.6%; in that of `Cc1ccc(S(=O)(=O)N(C)C[C@@H]2Oc3ccc(NC(=O)Cc4cn(C)c5ccccc45)cc3C(=O)N([C@@H](C)CO)C[C@@H]2C)cc1`, -5.66%.
Consider `Cc1nn(C)cc1C(=O)c1ccccc1`, for which the ROS induction (% of piperlongumine) is 36.5%.

For the origin of these results see PubChem BioAssay AID624156 (Broad Institute, 2012).
